Source: PubChem BioAssay (several laboratories)
Only some compounds are listed: those with a hit (about 9.3% of all), similar ones and a draw of the others.
NADH coupling: inhibitors of PK/LDH coupling enzymes, profiling panel, artefact control, biochemical, MLSMR library; coupled PK/LDH NADH assays, four targets; IC50, µM (top dose mostly 10 µM); hit rate 0.02% among 65,000; AID 774, 2007;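 active = single-dose screening hits from any of four coupled enzyme assays that gave an IC50 when retested across doses; inconclusive = no clear call, values can overlap the other calls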;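 note: the DPM-DC format reads NADH fluorescence rather than 340 nm absorbance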
Abs 340nm: compound light absorbance at 340 nm, profiling panel, artefact control, biochemical, MLSMR library, data from PS, PMK, MK assays; AID 708, 2007; 65,000 tested, under 10 active; fold change at 10 µM; compound absorbance at 340 nm, fold over control;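 active = at 10 µM dose, initial 340 nm absorbance at least 2 fold that of control wells; inactive = change under 2 fold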;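 note: initial absorbance extrapolated from kinetic A340 decline of NADH oxidation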
Autofluor 339: intrinsic fluorescence of library compounds, ex339/em460 – biochemical, MLSMR library, data from DPM-DC assay, artefact control, profiling panel; fluorescence fold increase at 10 µM; hit rate 5.5% among 65,000; compound autofluorescence, ex339/em460 nm, NADH buffer; stronger effect = higher value; 1 = no-compound wells, NADH background;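 active = at 10 µM, mean starting fluorescence two-fold or more over control wells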;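 note: signal is the first read of a kinetic run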
mHtt clearance: clearance of mutant huntingtin inclusions, primary screen, imaging, HeLa Exon1htt(103Q)mCFP, confocal imaging; inhibition, % at 1.5 µM; aggregate imaging; zero = plate's median compound well; hit rate 0.42% among 47,000; AID 853, 2007;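 active = inhibition of aggregate fluorescence above about 70%, also judged a hit by eye on the cell image, limit read from the data, passing the limit was not always enough; inconclusive = no rule stated for this call; inactive = not judged a hit on image review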;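 note: cells exposed to compound for three days before fixation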
M1 antag: antagonists of rat M1 muscarinic receptor; CHO-M1 cells, Fluo-4 calcium, ACh EC80 antagonist mode; stronger effect = lower value; B-score at 10 µM; hit rate 3.4% among 64,000; AID 628, 2007;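 active = calcium fluorescence response, raw or row-and-column corrected B-score, differing from the plate sample mean either way at a set confidence level, mostly lower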
M1 ag: M1 muscarinic receptor agonists, primary screen, CHO-M1 cells, Fluo-4 calcium, agonist mode; AID 626, 2007; hit rate 3% among 64,000; B-score at 10 µM; Muscarinic acetylcholine receptor M1; Fluo-4 calcium fluorescence; stronger effect = higher value;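 active = fluorescence rise, raw or as B-score row- and column-corrected plate score, outside the 99.7% band of its plate's samples, either direction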
M1 agonist conf: rat M1 muscarinic receptor agonists, confirmation, CHO-M1 cells, Fluo-4 calcium, duplicate retest; shares compounds with M1 ag; Fluo-4 calcium fluorescence, agonist mode; actives lie on both sides; fluorescence change (max-min) at 10 µM; hit rate 19% among 1,700;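 active = fluorescence change differs from the solvent-only DMSO control mean at a set confidence level in both duplicate runs; inconclusive = differs from solvent-only control mean in just one of two runs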;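 note: an EC20 dose of acetylcholine follows compound addition during the same imaging run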
M4 agonist ctr: agonist activity at rat M4 receptor, confirmation, counter-screen for M1 allosteric modulator project, cell-based, agonist mode. fluorescence change (max-min) at 10 µM. shares compounds with M1 ag. hit rate 9% among 1,700. AID 1741, 2009. CHO M4/Gqi5 cells, Fluo-4 calcium fluorescence; actives lie on both sides;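 active = fluorescence change differing from the plate's solvent-only control wells at 99.7% confidence in both duplicates, whether higher or lower; inconclusive = differs from solvent controls in only one of two duplicates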
Target sequence (P08485 whole entry, looked up): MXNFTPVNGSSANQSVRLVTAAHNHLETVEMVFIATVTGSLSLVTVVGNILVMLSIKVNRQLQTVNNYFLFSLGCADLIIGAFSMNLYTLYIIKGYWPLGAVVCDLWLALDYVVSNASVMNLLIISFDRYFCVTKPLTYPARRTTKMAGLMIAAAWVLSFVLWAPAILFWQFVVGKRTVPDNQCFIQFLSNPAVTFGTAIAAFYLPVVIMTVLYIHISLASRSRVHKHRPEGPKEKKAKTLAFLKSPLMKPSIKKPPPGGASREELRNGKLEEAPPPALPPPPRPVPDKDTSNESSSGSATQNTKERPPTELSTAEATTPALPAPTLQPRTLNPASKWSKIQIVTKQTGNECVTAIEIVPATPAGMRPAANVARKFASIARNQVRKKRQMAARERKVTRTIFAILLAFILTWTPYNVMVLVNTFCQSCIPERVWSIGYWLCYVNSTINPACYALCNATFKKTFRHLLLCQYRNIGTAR
Large screens that a line does not name were inactive (follow-up assays come after a bar, where shown).

CCN=C1SC(CC(=O)Nc2ccc(N3CCOCC3)cc2)C(=O)N1CC (configuration not stated)	M1 ag 2.8 | M1 agonist conf inconclusive | M4 agonist ctr inactive
COc1cc2c(cc1OC)-c1cc(Nc3ccc4c(c3)OCCO4)nc(=O)n1CC2	none
COc1cc(NC(=O)C2CC(=O)NC3=C2C(=O)CC(C)(C)C3)c(OC)cc1Cl (configuration not stated)	M1 ag 16 (no result: mHtt clearance) | M1 agonist conf inactive | M4 agonist ctr inactive
Clc1ccc(SCCCCn2ccnc2)cc1	none
CC(C)(C)n1ncc2c(=O)n(CC(=O)N3CCN(c4ccccc4)CC3)cnc21	none (no result: mHtt clearance)
N#CCSC1=Nc2ccccc2C2=NC(CCC(=O)N3CCN(c4ccccc4)CC3)C(=O)N12 (configuration not stated)	none
Cc1cccc2cc3c(N)c(C#N)sc3nc12	mHtt clearance inconclusive, M1 ag 8.6 | M1 agonist conf inactive | M4 agonist ctr inconclusive
CCN=C1SC(CC(=O)Nc2ccc(C(F)(F)F)cc2)C(=O)N1CC (configuration not stated)	M1 antag -2.9, M1 ag 12 | M1 agonist conf inconclusive | M4 agonist ctr inactive
O=C(C1CCCN(S(=O)(=O)c2cccc3nsnc23)C1)N1CCN(c2ccccn2)CC1 (configuration not stated)	M1 ag 3.1 | M1 agonist conf inactive | M4 agonist ctr inactive
COc1ccc(-c2nc3cnccn3c2Nc2ccc(C)cc2)cc1	none (no result: NADH coupling, Abs 340nm, Autofluor 339, M1 antag, M1 ag)
CCn1c(SCC(=O)NCc2ccc3c(c2)OCO3)nnc1-c1c[nH]c2ccccc12	none (no result: mHtt clearance)
O=C(CNc1ccc(Oc2ccccc2)cc1)N1CCOCC1	M1 ag 2.8 (no result: mHtt clearance) | M1 agonist conf inconclusive | M4 agonist ctr inconclusive
c1ccc(Cn2nnnc2C(c2cccnc2)N2CCN(c3ccccc3)CC2)cc1 (configuration not stated)	M1 ag 6.1 | M1 agonist conf inconclusive | M4 agonist ctr inconclusive
CCNC(=O)CSc1nc2ccccc2c(=O)n1CCCOC(C)C	none (no result: mHtt clearance)
O=S(=O)(c1ccccc1)N(C1=NCCS1)S(=O)(=O)c1ccccc1	none
O=C1CCN2C=Nc3cccc4ccc1c2c34	Autofluor 339 3.2, M1 antag -11, M1 ag 493 | M1 agonist conf 3266 | M4 agonist ctr 2765
CCn1cc2c(c1-c1cccc(C)c1)c(=O)n(C)c(=O)n2C	none (no result: mHtt clearance)
O=C(CN1C(=O)c2ccccc2C1=O)Nc1ccc(-c2nc3ccccc3o2)cc1	none (no result: mHtt clearance)
O=C(CN1CCN(C2CCCCC2)CC1)NCCC1=CCCCC1	M1 ag 13 (no result: mHtt clearance) | M1 agonist conf 94 | M4 agonist ctr inactive
N#Cc1c(N)nc2c(c1-c1ccc3c(c1)OCO3)CCCCCC2	none (no result: mHtt clearance)
COc1cc2cc(CN(Cc3nnnn3Cc3ccco3)C3CCCCC3)c(=O)[nH]c2cc1OC	none (no result: mHtt clearance)
N#Cc1cccc(NC(=O)c2nc(-c3ccccc3)n(-c3ccccc3)n2)c1	M1 ag 3.51 | M1 agonist conf inactive | M4 agonist ctr inactive
CC(C)(C)NS(=O)(=O)c1cccc(S(=O)(=O)c2cccc(S(=O)(=O)NC(C)(C)C)c2)c1	none
CCOc1cccc(NC(=O)C2CC(=O)NC(=Nc3ccccc3)S2)c1 (configuration not stated)	none
COc1cccc(-c2nc(N3CCN(Cc4ccccc4)CC3)c3ccccc3n2)c1O	none (no result: mHtt clearance)
CCN=C(NCC)SC1CC(=O)N(c2cccc(OCC)c2)C1=O (configuration not stated)	M1 antag -2.6, M1 ag 14 | M1 agonist conf inactive | M4 agonist ctr inactive
Cc1nnc(C)n1/N=C/c1cc(Br)ccc1O	M1 ag 8.22 | M1 agonist conf inactive | M4 agonist ctr inactive
Cc1cc(C)n(-c2nc3ccccc3nc2Nc2ccc3[nH]c(=O)[nH]c3c2)n1	none (no result: M1 antag, M1 ag)
O=C(c1nc(-c2ccccc2)n(-c2ccccc2)n1)N1CCN(S(=O)(=O)c2ccccc2)CC1	M1 antag -3.8, M1 ag 3.8 (no result: mHtt clearance) | M1 agonist conf inactive | M4 agonist ctr inconclusive
COc1ccc(C)cc1NC(=O)c1cnc2n(c1=O)CCS2	none (no result: mHtt clearance)
O=C(c1cnc(N2CCN(c3ncccn3)CC2)c2ccccc12)N1CCN(c2ncccn2)CC1	M1 ag 11 | M1 agonist conf inactive | M4 agonist ctr inactive
COc1ccccc1-n1nc(C(=O)O)c2ccccc2c1=O	M1 ag 6.6 (no result: mHtt clearance) | M1 agonist conf inconclusive | M4 agonist ctr inactive
O=C1c2ccccc2C(=O)N1CCN1CCOCC1	none
CCOc1ccc(S(=O)(=O)N(C)CCO)cc1-c1nc2c(C(C)(C)C)nn(C)c2c(=O)[nH]1	M1 ag 5.6 | M1 agonist conf inactive | M4 agonist ctr inactive
O=C(NCC1COc2ccccc2O1)C1CCCN(S(=O)(=O)c2cccc3nsnc23)C1 (configuration not stated)	M1 ag 3.2 (no result: mHtt clearance) | M1 agonist conf inconclusive | M4 agonist ctr inactive
Cc1nn(-c2ccccc2)c2sc(C(=O)O)cc12	none (no result: mHtt clearance)
CC1Cc2ccccc2N1C(=O)c1cc2c(=O)n3ccccc3nc2n1C (configuration not stated)	M1 ag 8.4 (no result: mHtt clearance) | M1 agonist conf inactive | M4 agonist ctr inactive
COc1ccc(F)cc1S(=O)(=O)NC1CCCC1	none (no result: NADH coupling, Abs 340nm, Autofluor 339, M1 antag, M1 ag)
COCCOC(=O)C1=C(C)NC(=O)NC1c1cn(-c2ccccc2)nc1-c1cccs1 (configuration not stated)	M1 antag -2.1, M1 ag 11 (no result: mHtt clearance) | M1 agonist conf inconclusive | M4 agonist ctr inactive
O=C(C1CCCN(S(=O)(=O)c2cccc3cccnc23)C1)N1CCN(c2ccc(F)cc2)CC1 (configuration not stated)	M1 ag 2.7 | M1 agonist conf inconclusive | M4 agonist ctr inconclusive
CN(CC1CCCO1)S(=O)(=O)c1ccc(C(=O)Nc2nc(-c3ccccn3)cs2)cc1 (configuration not stated)	M1 ag 9.6 (no result: mHtt clearance) | M1 agonist conf inactive | M4 agonist ctr inactive
CCOC(=O)c1ccc(NC(=O)CSc2nnc(Cn3c(=O)sc4ccccc43)n2C)cc1	M1 ag 2.35 (no result: mHtt clearance) | M1 agonist conf inactive | M4 agonist ctr inactive
CCn1nnc(-c2ccccc2NC(=O)c2cnccn2)n1	none (no result: NADH coupling, Abs 340nm, Autofluor 339, M1 antag, M1 ag)
O=S(=O)(Nc1ccc2c(c1)oc1ccccc12)N1CCCC1	none (no result: mHtt clearance)
COc1ccc2c(c1)c(=O)oc1cc3oc(C)c(C)c3cc12	none (no result: NADH coupling, Abs 340nm, Autofluor 339, M1 antag, M1 ag)
COc1ccc(-n2ccnc2SCC(=O)Nc2ccc(OC)cc2OC)cc1	none
O=C(C1CCCN(S(=O)(=O)c2cccc3cccnc23)C1)N1CCc2ccccc21 (configuration not stated)	M1 ag 3.1 | M1 agonist conf inconclusive | M4 agonist ctr inactive
